From PubChem BioAssay (NCI)
The panel holds about 83,000 compounds, 20% with a hit somewhere; the sample as a whole holds those more often.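 Single-dose data. Exposure time 48 hours. Values below 10 considered active.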 A number with no mark means an inactive call. Activity calls are given as the source filed them.

Key:
Experiment in all cases: NCI-60 one-dose screen, 48 h (100 = growth as untreated, 0 = no growth, -100 = all killed)
Settings in all cases: 10 µM unless noted
NCI/ADR-RES ovarian = test system: NCI/ADR-RES ovarian
T-47D breast = test system: T-47D breast
BT-549 breast = test system: BT-549 breast
MDA-MB-435 melanoma = test system: MDA-MB-435 melanoma
SW-620 colon = test system: SW-620 colon
MCF7 breast = test system: MCF7 breast
HCT-116 colon = test system: HCT-116 colon
HCC-2998 colon = test system: HCC-2998 colon
KM12 colon = test system: KM12 colon

SMILES | growth (NCI/ADR-RES ovarian) | growth (T-47D breast) | growth (BT-549 breast) | growth (MDA-MB-435 melanoma) | growth (SW-620 colon) | growth (MCF7 breast) | growth (HCT-116 colon) | growth (HCC-2998 colon) | growth (KM12 colon)
C[C@]12CC[C@H]3[C@@H](C[C@@H]4SC(Nc5ccccc5)=N[C@@]45CC(O)CC[C@]35C)[C@@H]1CCC2O (stereo partly drawn) | 36.3% | 16.3% | 19.2% | 3.47% (active) | -19.4% (active) | 29.2% | -81.5% (active) | 98.2% | 15.6%
COc1ccc(O)c(CNC(=O)CN2CCCC2=O)c1 | 97.8% | 99.4% | 98.7% | 101% | 101% | 102% | 98.8% | 98.6% | 101%
O=C1OCC2=C1C(c1ccccc1)c1cc3c(cc1N2)OCO3 (stereo not drawn) | -0.134% (active) | 62.6% | -5.6% (active) | -24.9% (active) | 27.8% | 15.9% | 4.53% (active) | 3.21% (active) | -32% (active)
COc1ccc2c(c1)c(-c1nc(-c3c[nH]c4ncccc34)cs1)cn2CCCCN1CCCCC1 | 1.16% (active) | -55.5% (active) | 69.2% | -92.7% (active) | -71.9% (active) | -74.9% (active) | -98.9% (active) | -9.73% (active) | -62.9% (active)
COc1cc2c(cc1OCCCCCn1c(-c3ccco3)nc3ccccc31)N=C[C@@H]1CCCN1C2=O | 11.2% | 27.8% | 18% | -48.1% (active) | 15% | 13.4% | 14.5% | -22.3% (active) | 2.44% (active)
Nc1c(F)cc(-c2nc3cc(F)ccc3[se]2)cc1Br | 89.8% | -9.56% (active) | 43% | 94.2% | 84.4% | 2.12% (active) | 15.5% | -35.1% (active) | 38.8%
O=C(CC1(O)C(=O)Nc2ccc(Cl)cc21)c1ccc(C(=O)NCC2CCC3(CC2)OOC2(CCCCC2)OO3)cc1 (stereo not drawn) | 58.3% | -24.7% (active) | 48.8% | 8.39% (active) | -49% (active) | 37.4% | 41.6% | 83.6% | 9.65% (active)
CCCCCCCCCCCCCCCCCCOc1ccccc1COP(=O)(O)OOCC[N+](C)(C)C | 88.5% | 16.8% | 25.5% | 7.62% (active) | 6.94% (active) | 16.2% | 1.15% (active) | -8.6% (active) | 0.411% (active)
CC(=O)Oc1ccccc1C(=O)NCCC[Se]C#N | 14.4% | 83.3% | -97% (active) | 3.02% (active) | 72.9% | 14.5% | 0.0792% (active) | 97.9% | 29.6%
Clc1cccc(Cl)c1Cl | 105% | 85.8% | 102% | 105% | 105% | 93.5% | 98.9% | 99.8% | 100%
COC(=O)[C@@H](C)C[C@H](Cc1cn(C)c2ccccc12)NC(=O)c1csc([C@@H](C[C@H](C(C)C)N(C)C(=O)[C@@H](NC(=O)[C@H]2CCCCN2C)C(C)C)OC(C)=O)n1 | 20.7% | 67.7% | -15.9% (active) | -41.5% (active) | 26.8% | 17.8% | 6.08% (active) | 17.3% | 9.11% (active)
CC(C)[C@]12O[C@H]1[C@@H]1O[C@]13[C@]1(O[C@H]1C[C@H]1c4c(C(=O)c5ccccc5)oc(OC(=O)c5ccccc5)c4CC[C@@]13C)[C@@H]2O | 8.83% (active) | 6.53% (active) | -24.3% (active) | -87.9% (active) | -3.73% (active) | 12.5% | 5.12% (active) | -15.3% (active) | -15.7% (active)
COc1cccc2c1c(C(=O)c1ccco1)cn2Cc1ccc(F)cc1 | 104% | 97.2% | 116% | 148% | 109% | 99.6% | 111% | 102% | 116%
OCCNC(Cc1ccccc1)c1ccc2c(c1)OCO2 (stereo not drawn) | 102% | 60% | 81.2% | 108% | 109% | 92.9% | 86.3% | 99.3% | 101%
O=C(Nc1ccc([As]=[As]c2ccc(NC(=O)c3ccccc3)cc2)cc1)c1ccccc1 (stereo not drawn) | -38.6% (active) | -51.9% (active) | -90.4% (active) | -77.2% (active) | -67.3% (active) | -57.7% (active) | -92.4% (active) | -80.5% (active) | -80.4% (active)
COC(=O)[C@@H](C)C[C@H](Cc1ccc2ccccc2c1)NC(=O)c1csc([C@@H](C[C@H](C(C)C)N(C)C(=O)[C@@H](NC(=O)[C@H]2CCCCN2C)C(C)C)OC(C)=O)n1 | 60.3% | 72.9% | -22.3% (active) | 19.7% | 51.2% | 17% | 51.4% | 52.8% | 36.2%
COc1cc2ncnc(Nc3ccc(F)c(Cl)c3)c2cc1OCC(=O)N1CCN(C)CC1 | 86.7% | 70% | 89.6% | 102% | 105% | 80.4% | 91.3% | 102% | 96.4%
COC(=O)[C@@H](C)C[C@H](Cc1ccccc1)NC(=O)c1csc([C@@H](C[C@H](C(C)C)N(C)C(=O)[C@@H](NC(=O)[C@H]2CCCCN2C)C(C(F)(F)F)C(F)(F)F)OC(C)=O)n1 | 23.8% | 59.7% | -21.6% (active) | -46.1% (active) | 23.1% | 12.2% | -10.3% (active) | 19.9% | 7.94% (active)
COc1ccc(-n2c(C)nc3cc(OC)c(OC)cc3c2=O)cc1OC | 102% | 91.4% | 102% | 104% | 105% | 91.8% | 98.7% | 109% | 104%
COC(=O)[C@H](Cc1ccccc1)NC(=O)c1csc([C@@H](C[C@H](C(C)C)N(C)C(=O)[C@@H](NC(=O)[C@H]2CCCCN2C)C2CC2)OC(C)=O)n1 | 15.9% | 28.3% | 2.98% (active) | -44.4% (active) | 22.8% | 19.5% | -16.9% (active) | 16.1% | 2.87% (active)
ClCCN(CCCl)c1ccc(OCc2ccccc2)cc1 | 56.7% | 68.4% | 42.7% | 75% | 60.9% | 31.7% | 55.9% | 89.1% | 90.5%
CC(C)CCC1(CCCl)C(=O)NC(=O)NC1=O | 102% | 105% | 102% | 97% | 98.9% | 96.4% | 100% | 107% | 108%
CC(=O)OC[C@]1(C)C=C2C(=O)[C@](C)(O)C3(CC3)C(C)=C2[C@H]1O | -18.7% (active) | -8.92% (active) | -42.4% (active) | -24.1% (active) | 0.025% (active) | 1.05% (active) | 0.12% (active) | -59.8% (active) | 10.4%
O=C(CCl)c1ccc([N+](=O)[O-])o1 | -49.5% (active) | -53.5% (active) | 44.3% | -4.26% (active) | -97% (active) | 18.6% | -100% (active) | 31.1% | -21.2% (active)
CC(=O)OCc1cc[c]([Hg][Cl])o1 | 77.1% | 17.8% | 14.3% | 29.4% | 25.4% | 20.2% | 35.7% | 76.4% | 91.8%
c1ccc(COc2ccc3[nH]cc(CCN(Cc4ccccc4)Cc4ccccc4)c3c2)cc1 | 91.4% | 62.9% | 103% | 102% | 90.5% | 79.3% | 60.3% | 99.7% | 88%
CC[C@]12C=CCN3CC[C@@]4(c5ccc(OC)cc5N(C)[C@H]4[C@@](O)(C(=O)OC)[C@@H]1OC(=O)CCCC[P+](c1ccccc1)(c1ccccc1)c1ccccc1)[C@@H]32 | 91.6% | 4.99% (active) | -1.04% (active) | -19.7% (active) | 29.4% | 4.69% (active) | 8.03% (active) | 15.9% | 3.15% (active)
